# Measured values as given in the supplement of paper PMC12282887.
# ± gives the standard deviation of the averaged measurements.
# Columns and labels:
# Assay in all cases: promoter activity interaction Z-score (Lux/OD deviation from empty-vector control); higher = stronger promoter induction by the compound
# [1] = test system: E. coli BW25113 acrABp lux reporter
# How it was run: (§1)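 At 37°C, E. coli BW25113 reporter cultures in 40 µl LB Lennox in 384-well plates were read for OD600 and luminescence every 30 min for 12 h. Windows were 0–8 h for wild type and 1–9 h for deletion strains, and wells under 10% of the median growth value were removed. The score is the Z-transformed residual of growth-normalised luminescence against a control fit.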
# [2] = test system: E. coli BW25113 micFp lux reporter
# How it was run: as §1
# [3] = test system: E. coli BW25113 ompFp lux reporter
# How it was run: as §1
# [4] = test system: E. coli BW25113 robp lux reporter
# How it was run: as §1
# [5] = test system: E. coli BW25113 soxSp lux reporter
# How it was run: as §1
# [6] = test system: E. coli BW25113 tolCp lux reporter
# How it was run: as §1
# [7] = 23.5 µg/ml, genetic background: wild type
# [8] = 23.5 µg/ml, genetic background: ΔmarA
# [9] = 23.5 µg/ml, genetic background: Δrob
# [10] = 23.5 µg/ml, genetic background: ΔsoxS
# [11] = 47.1 µg/ml, genetic background: wild type
# [12] = 47.1 µg/ml, genetic background: ΔmarA
# [13] = 47.1 µg/ml, genetic background: Δrob
# [14] = 47.1 µg/ml, genetic background: ΔsoxS
# [15] = 94.1 µg/ml, genetic background: wild type
# [16] = 94.1 µg/ml, genetic background: ΔmarA
# [17] = 94.1 µg/ml, genetic background: Δrob
# [18] = 94.1 µg/ml, genetic background: ΔsoxS
# [19] = 188.3 µg/ml, genetic background: wild type
# [20] = 188.3 µg/ml, genetic background: ΔmarA
# [21] = 188.3 µg/ml, genetic background: Δrob
# [22] = 188.3 µg/ml, genetic background: ΔsoxS
structure (smiles),measurement,setting,value
C[C@H](CCC(=O)O)[C@H]1CC[C@H]2[C@@H]3CC[C@@H]4C[C@H](O)CC[C@]4(C)[C@H]3CC[C@]12C [Lithocholic acid],promoter activity interaction Z-score,[1]; [7],0.128 ± 0.083
same,promoter activity interaction Z-score,[1]; [8],1.34 ± 2.3
same,promoter activity interaction Z-score,[1]; [9],0.0671 ± 0.095
same,promoter activity interaction Z-score,[1]; [10],-0.142 ± 0.031
same,promoter activity interaction Z-score,[1]; [11],0.171 ± 0.17
same,promoter activity interaction Z-score,[1]; [12],0.66 ± 0.77
same,promoter activity interaction Z-score,[1]; [13],0.304 ± 0.021
same,promoter activity interaction Z-score,[1]; [14],-0.0227 ± 0.072
same,promoter activity interaction Z-score,[1]; [15],-0.00199 ± 0.34
same,promoter activity interaction Z-score,[1]; [16],0.576 ± 0.88
same,promoter activity interaction Z-score,[1]; [17],-0.304 ± 0.19
same,promoter activity interaction Z-score,[1]; [18],-0.652 ± 0.55
same,promoter activity interaction Z-score,[1]; [19],-0.12 ± 0.18
same,promoter activity interaction Z-score,[1]; [20],0.897 ± 2.2
same,promoter activity interaction Z-score,[1]; [21],-0.207 ± 0.095
same,promoter activity interaction Z-score,[1]; [22],-0.566 ± 1.5
same,promoter activity interaction Z-score,[2]; [7],-0.113 ± 0.26
same,promoter activity interaction Z-score,[2]; [8],0.16 ± 0.35
same,promoter activity interaction Z-score,[2]; [9],0.238 ± 0.17
same,promoter activity interaction Z-score,[2]; [10],-0.193 ± 0.12
same,promoter activity interaction Z-score,[2]; [11],0.314 ± 0.66
same,promoter activity interaction Z-score,[2]; [12],0.226 ± 0.41
same,promoter activity interaction Z-score,[2]; [13],0.0535 ± 0.017
same,promoter activity interaction Z-score,[2]; [14],0.243 ± 0.36
same,promoter activity interaction Z-score,[2]; [15],0.275 ± 0.18
same,promoter activity interaction Z-score,[2]; [16],0.187 ± 0.33
same,promoter activity interaction Z-score,[2]; [17],0.0887 ± 0.27
same,promoter activity interaction Z-score,[2]; [18],-0.363 ± 0.17
same,promoter activity interaction Z-score,[2]; [19],-0.215 ± 0.76
same,promoter activity interaction Z-score,[2]; [20],0.379 ± 0.47
same,promoter activity interaction Z-score,[2]; [21],-0.0294 ± 0.12
same,promoter activity interaction Z-score,[2]; [22],-0.253 ± 0.14
same,promoter activity interaction Z-score,[3]; [7],-0.331 ± 0.28
same,promoter activity interaction Z-score,[3]; [8],0.388 ± 0.35
same,promoter activity interaction Z-score,[3]; [9],0.233 ± 0.41
same,promoter activity interaction Z-score,[3]; [10],-0.266 ± 0.66
same,promoter activity interaction Z-score,[3]; [11],-0.361 ± 0.42
same,promoter activity interaction Z-score,[3]; [12],-0.326 ± 0.22
same,promoter activity interaction Z-score,[3]; [13],0.512 ± 0.58
same,promoter activity interaction Z-score,[3]; [14],0.0216 ± 0.97
same,promoter activity interaction Z-score,[3]; [15],-1.02 ± 0.35
same,promoter activity interaction Z-score,[3]; [16],-0.0279 ± 0.11
same,promoter activity interaction Z-score,[3]; [17],-0.2 ± 0.59
same,promoter activity interaction Z-score,[3]; [18],-1.15 ± 0.78
same,promoter activity interaction Z-score,[3]; [19],-0.885 ± 0.27
same,promoter activity interaction Z-score,[3]; [20],-0.942 ± 0.53
same,promoter activity interaction Z-score,[3]; [21],-0.571 ± 0.34
same,promoter activity interaction Z-score,[3]; [22],-0.828 ± 0.72
same,promoter activity interaction Z-score,[4]; [7],0.566 ± 0.055
same,promoter activity interaction Z-score,[4]; [8],1.44 ± 0.64
same,promoter activity interaction Z-score,[4]; [9],0.487 ± 0.029
same,promoter activity interaction Z-score,[4]; [10],0.99 ± 0.62
same,promoter activity interaction Z-score,[4]; [11],-0.0796 ± 0.041
same,promoter activity interaction Z-score,[4]; [12],0.19 ± 0.14
same,promoter activity interaction Z-score,[4]; [13],0.443 ± 0.039
same,promoter activity interaction Z-score,[4]; [14],1.04 ± 0.47
same,promoter activity interaction Z-score,[4]; [15],-0.0166 ± 0.45
same,promoter activity interaction Z-score,[4]; [16],1.08 ± 0.44
same,promoter activity interaction Z-score,[4]; [17],0.223 ± 0.44
same,promoter activity interaction Z-score,[4]; [18],0.195 ± 0.21
same,promoter activity interaction Z-score,[4]; [19],-0.492 ± 1.1
same,promoter activity interaction Z-score,[4]; [20],0.59 ± 0.34
same,promoter activity interaction Z-score,[4]; [21],0.0946 ± 0.17
same,promoter activity interaction Z-score,[4]; [22],0.391 ± 0.17
same,promoter activity interaction Z-score,[5]; [7],0.313 ± 0.3
same,promoter activity interaction Z-score,[5]; [8],-0.0502 ± 0.087
same,promoter activity interaction Z-score,[5]; [9],0.0422 ± 0.029
same,promoter activity interaction Z-score,[5]; [10],0.057 ± 0.13
same,promoter activity interaction Z-score,[5]; [11],-0.126 ± 0.1
same,promoter activity interaction Z-score,[5]; [12],-0.195 ± 0.067
same,promoter activity interaction Z-score,[5]; [13],0.0214 ± 0.095
same,promoter activity interaction Z-score,[5]; [14],-0.0763 ± 0.36
same,promoter activity interaction Z-score,[5]; [15],-0.137 ± 0.33
same,promoter activity interaction Z-score,[5]; [16],-0.217 ± 0.014
same,promoter activity interaction Z-score,[5]; [17],-0.165 ± 0.32
same,promoter activity interaction Z-score,[5]; [18],-0.531 ± 0.61
same,promoter activity interaction Z-score,[5]; [19],-0.578 ± 0.011
same,promoter activity interaction Z-score,[5]; [20],-0.284 ± 0.089
same,promoter activity interaction Z-score,[5]; [21],-0.408 ± 0.33
same,promoter activity interaction Z-score,[5]; [22],-0.418 ± 0.97
same,promoter activity interaction Z-score,[6]; [7],0.238 ± 0.82
same,promoter activity interaction Z-score,[6]; [8],1.52 ± 0.56
same,promoter activity interaction Z-score,[6]; [9],0.914 ± 0.84
same,promoter activity interaction Z-score,[6]; [10],0.608 ± 1.3
same,promoter activity interaction Z-score,[6]; [11],-0.0238 ± 0.039
same,promoter activity interaction Z-score,[6]; [12],0.952 ± 0.099
same,promoter activity interaction Z-score,[6]; [13],1.24 ± 0.98
same,promoter activity interaction Z-score,[6]; [14],1.3 ± 0.12
same,promoter activity interaction Z-score,[6]; [15],0.429 ± 0.87
same,promoter activity interaction Z-score,[6]; [16],1.04 ± 0.5
same,promoter activity interaction Z-score,[6]; [17],0.552 ± 0.78
same,promoter activity interaction Z-score,[6]; [18],0.284 ± 0.072
same,promoter activity interaction Z-score,[6]; [19],0.995 ± 0.41
same,promoter activity interaction Z-score,[6]; [20],0.554 ± 0.33
same,promoter activity interaction Z-score,[6]; [21],0.54 ± 0.74
same,promoter activity interaction Z-score,[6]; [22],0.774 ± 1.2
